Results reported in PubChem BioAssay (NCATS).
Values joined by “and” are separate entries in the source; they are usually repeats but may differ in a detail not shown here. Equal entries are not always repeated. Inconclusive results are not listed. Active and inactive are the calls of the source. Unless noted, calls follow the shape of the dose curve; as a rule, active = well fitted curve in the direction sought with a large enough effect; inconclusive = small, poorly fitted or top-dose-only effect, or another doubt; inactive = no such curve, though single readings can be large; an effect the other way counts as inactive or inconclusive.

Experiments:
[1] = target: Cellular tumor antigen p53 (Homo sapiens) (UniProt P04637); assay: Primary qHTS for small molecule compounds that upregulate eGFP-tagged delta133p53alpha (in N-terminal) cells. (AID 2060322); settings: NCI-H358 eGFP-delta133p53alpha fluorescence, 24 h; activation: stronger effect = higher value; also: nearly all actives have a fitted effect of over 75% in size; also: potency is read from the fitted curve at half-maximal effect;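 as to activation: 0% = DMSO vehicle and 100% = reference activator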
Cellular tumor antigen p53 (Homo sapiens), sequence (P04637 whole entry, looked up): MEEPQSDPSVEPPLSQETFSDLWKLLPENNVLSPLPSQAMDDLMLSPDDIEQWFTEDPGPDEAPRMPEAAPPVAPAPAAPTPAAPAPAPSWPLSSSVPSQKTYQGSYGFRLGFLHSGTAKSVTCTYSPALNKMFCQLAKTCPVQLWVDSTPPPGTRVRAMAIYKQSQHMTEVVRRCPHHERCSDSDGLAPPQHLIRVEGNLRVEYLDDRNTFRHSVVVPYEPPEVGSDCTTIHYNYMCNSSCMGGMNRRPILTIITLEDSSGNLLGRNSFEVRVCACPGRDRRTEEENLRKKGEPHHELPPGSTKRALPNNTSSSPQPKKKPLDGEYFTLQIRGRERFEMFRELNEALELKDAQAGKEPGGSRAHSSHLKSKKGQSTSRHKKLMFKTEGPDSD
Summary of the method: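 NCI-H358 cells pre-induced 24 h with 10 ng/ml doxycycline to express N-terminal eGFP-delta133p53alpha, then dosed 24 h at 37C without doxycycline; fixed, Hoechst-stained, GFP intensity by laser scanning cytometry, normalized to DMSO (0%) and 57.5 uM 5-azacytidine (100%).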

[2] = target: Cellular tumor antigen p53 (Homo sapiens) (UniProt P04637); assay: Primary qHTS for small molecule compounds that upregulate eGFP-tagged delta133p53alpha (in C-terminal) cells. (AID 2060324); settings: NCI-H358 delta133p53alpha-eGFP (C-terminal tag), GFP fluorescence imaging, 24 h; series mostly up to 57.5 µM; also: potency is read from the fitted curve at half-maximal effect
Summary of the method: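 NCI-H358 cells with doxycycline-inducible D133p53a-eGFP (C-terminal tag), pre-induced 24 h with 100 ng/ml doxycycline, plated 800/well in doxycycline-free medium and treated 24 h at 37 °C with compound titrations. Cells were then fixed and Hoechst-stained, and GFP intensity was read by laser scanning cytometry.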

[3] = target: Aldehyde dehydrogenase, mitochondrial (Homo sapiens) (UniProt P05091); assay: qHTS for Inhibitors of the Aldehyde Dehydrogenase Family (ALDH2) Validation screens (AID 2061302; active = well fitted inhibition curve with a large enough effect; title and protocol of this record describe different tests;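 also: plate controls were DMSO vehicle for no effect and maximal DPI positive control response for full effect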); settings: ALDH inhibition qHTS; series mostly up to 42.6 µM
[4] = target: Retinaldehyde dehydrogenase 3 (Homo sapiens) (UniProt P47895); assay: qHTS for Inhibitors of the Aldehyde Dehydrogenase Family (ALDH1A3) Validation screen (AID 2061312); settings: ALDH1A3 enzyme inhibition qHTS validation, fluorescence; series mostly up to 84.7 µM; also: % is scaled to controls: 0 for no effect and ±100 for the full control effect; nearly all actives have a fitted effect of over 45% in size

Nc1ccc(N2C(=O)c3ccccc3C2=O)c(Cl)c1
inactive: activation [1] -1.82% | Potency [2] | Potency [3] | Potency [4]

C=C1C[C@@]23CC[C@H]4[C@@](C)(CCC[C@@]4(C)C(=O)OC4OC(CO)C(O)C(O)C4O)[C@@H]2CC[C@]1(OC1OC(CO)C(O)C(O)C1OC1OC(CO)C(O)C(O)C1O)C3 (some centres undefined)
inactive: activation [1] -5.25% | Potency [2] | Potency [3] | Potency [4]

Fc1cccc(/C=N/N=C/c2cccc(F)c2)c1
inactive: activation [1] -12.5% | Potency [2] | Potency [3] | Potency [4]

O=[N+]([O-])c1ccc(CSc2ncnc3c2ncn3[C@@H]2O[C@H](CO)[C@@H](O)[C@H]2O)cc1
inactive: activation [1] -20.8% | Potency [2] | Potency [3] | Potency [4]

CC1=NS(=O)(=O)c2cc(Cl)ccc2N1
inactive: activation [1] 19.8% and -34.3% | Potency [2] | Potency [3] | Potency [4]

CN(C)CCCN1c2ccccc2CCc2ccccc21
inactive: activation [1] -0.565% and -9% | Potency [2] | Potency [3] | Potency [4]

O=S(=O)(c1cccc2c(Cl)cccc12)N1CCCNCC1
inactive: activation [1] -18.2% | Potency [2] | Potency [3] | Potency [4]

O=C(CCCCCN1CCN(c2ccccc2-c2ccccc2)CC1)NC1CCCc2ccccc21 (centres undefined)
inactive: activation [1] -20.9% | Potency [2] | Potency [3] | Potency [4]

CCC1C(=O)OCC1Cc1cncn1C (centres undefined)
inactive: activation [1] -0.565% and -54.1% and -41.4% | Potency [2] | Potency [3] | Potency [4]

C[C@@]1(C2CCCC2)Cc2cc(OCC(=O)O)c(Cl)c(Cl)c2C1=O
inactive: activation [1] 4.66% | Potency [2] | Potency [3] | Potency [4]

Cc1nc(N=Nc2ccc(C(=O)O)cc2)c(COP(=O)(O)O)c(C=O)c1O
inactive: activation [1] -2.63% | Potency [2] | Potency [3] | Potency [4]

O=c1[nH]c2cc(C(F)(F)F)ccc2n1-c1cc(C(F)(F)F)ccc1O
inactive: activation [1] -56.6% | Potency [2] | Potency [3] | Potency [4]

CO[C@@]1(NC(=O)CSCC#N)C(=O)N2C(C(=O)O)=C(CSc3nnnn3C)CS[C@@H]21
inactive: activation [1] 11.9% and 5.62% | Potency [2] | Potency [3] | Potency [4]

CC(C)C[C@H](NC(=O)C1OC1C(=O)O)C(=O)NCCCCN=C(N)N (some centres undefined)
inactive: activation [1] -1.96% | Potency [2] | Potency [3] | Potency [4]

CC(=O)c1ccc2c(c1)N(CCCN(C)C)c1ccccc1S2
inactive: activation [1] 3.95% and -33.1% | Potency [2] | Potency [3] | Potency [4]

CCCCCCCCCCCCCCCC(=O)OC(CC(=O)O)C[N+](C)(C)C (centres undefined)
inactive: activation [1] -11.1% | Potency [2] | Potency [3] | Potency [4]

Nc1nc(Cl)nc2c1ncn2[C@@H]1O[C@H](CO)[C@@H](O)[C@H]1O
inactive: activation [1] -6.39% | Potency [2] | Potency [3] | Potency [4]

O=C(O)CCCCCCCC(=O)O
inactive: activation [1] 17.5% and -5.1% | Potency [2] | Potency [3] | Potency [4]

CNC(=O)[C@H]1O[C@@H](n2cnc3c(NCc4cccc(I)c4)ncnc32)[C@H](O)[C@@H]1O
inactive: activation [1] -36.7% | Potency [2] | Potency [3] | Potency [4]

Cn1cnc2c(NCc3ccccc3)nc(NCCO)nc21
inactive: activation [1] -37% | Potency [2] | Potency [3] | Potency [4]

C[C@@H](O)[C@H]1C(=O)N2C(C(=O)O)=C(SCCN=CN)C[C@H]12
inactive: activation [1] -25.9% and 4.11% | Potency [2] | Potency [3] | Potency [4]

Fc1ccc(C(OCCCc2cnc[nH]2)c2ccc(F)cc2)cc1
inactive: activation [1] -45.7% | Potency [2] | Potency [3] | Potency [4]

NC(CCCP(=O)(O)O)C(=O)O (centres undefined)
inactive: activation [1] 34.5% | Potency [2] | Potency [3] | Potency [4]

O=c1[nH]ccc2c(O)cccc12
inactive: activation [1] -33.7% | Potency [2] | Potency [3] | Potency [4]

COC1(C2=NCCN2)COc2ccccc2O1 (centres undefined)
inactive: activation [1] -0.599% | Potency [2] | Potency [3] | Potency [4]

O=C(O)CN(CCN(CC(=O)O)CC(=O)O)CCN(CC(=O)O)CC(=O)O
inactive: activation [1] -33.2% | Potency [2] | Potency [3] | Potency [4]

c1cnc2c(c1)ccc1cccnc12
inactive: activation [1] -78.4% | Potency [2] | Potency [3] | Potency [4]

CC(C)(C)c1ccc(/C=C/C(=O)Nc2ccc3c(c2)OCCO3)cc1
inactive: activation [1] -15.3% | Potency [2] | Potency [3] | Potency [4]

Cn1cc(C2=C(c3ccc(Cl)cc3Cl)C(=O)NC2=O)c2ccccc21
inactive: Potency [3] | Potency [4]
active: Potency [1] 10.7 µM | Potency [2] 2.39 µM

C[C@H](O)C(=O)C1=Nc2c(nc(N)[nH]c2=O)NC1
inactive: activation [1] -8.4% | Potency [2] | Potency [3] | Potency [4]

CC1OC1P(=O)(O)O (centres undefined)
inactive: activation [1] 13.6% | Potency [2] | Potency [3] | Potency [4]
